MCF10A rerep: induces DNA re-replication in MCF 10a normal breast cells. MCF 10A DNA re-replication, Hoechst nuclear intensity, 48 h. Potency, µM (doses to about 46.1 µM), for inactives: at the top dose activity, positive = re-replication, actives largely listed as activators. actives 2.9% (n = 350,000). AID 624296; further: % of control where 0% means no effect; nearly all actives have a fitted effect of over 50% in size
HT1080-NT tox: kills 2HG-producing HT-1080-NT fibrosarcoma cells; actives 1.6% (n = 360,000); AID 686970; HT-1080-NT fibrosarcoma viability, CellTiter-Glo ATP luminescence, 48 h; Potency, µM (doses to about 46.1 µM), without a hit: at the top dose activity, negative = less viability, actives largely listed as cytotoxic;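 further: NT is the 2HG producing partner of a matched IDH1 knockdown line; 0% = DMSO-treated cells and -100% = media-only wells without cells; nearly all actives have a fitted effect of over 55% in size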
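Toxicity toward the 2HG-producing NT line was scored as %Activity, normalised to DMSO and no-cell wells, from CellTiter-Glo luminescence after 48 hours' treatment.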
SW480 rerep: inducers of DNA re-replication in SW480 colon cancer cells | Potency, µM (top dose mostly 46.1 µM), for inactives: at the top dose re-replication activation, hits mostly activators | actives 1.8% (n = 340,000) | SW480 DNA re-replication, Hoechst DNA content imaging, 48 h; further: % of control where 0% means no effect; nearly all actives have a fitted effect of over 55% in size
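Readout is total intensity of Hoechst-stained nuclei, excited at 405 nm and collected at 500-530 nm. Compound treatment lasted 48 hr at 37 C in 5% CO2 before staining.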
KB-3-1 cytotox: KB-3-1 parental cell cytotoxicity | KB-3-1 viability, CellTiter-Glo ATP luminescence, 72 h | actives 1.4% (n = 400,000) | Potency, µM (titrated, usually from 46.1 µM), hits mostly cytotoxic | AID 1347075; further: on the % scale 0 is the no-effect control and ±100 the full control effect; nearly all actives have a fitted effect of over 60% in size
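Here the drug-naive KB-3-1 line serves as comparator for MDR sub-line selectivity; cells received compound titrations, 72 h at 37 °C, then CellTiter-Glo readout.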
KB-V1 cytotox: kills drug-selected multidrug resistant KB-V1 cells | KB-V1 MDR cells viability, CellTiter-Glo, 72 h | Potency, µM (series often up to 46.1 µM), usual class: cytotoxic | actives 3.4% (n = 400,000) | AID 1347076; further: on the % scale 0 is the no-effect control and ±100 the full control effect; nearly all actives have a fitted effect of over 60% in size
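Following 72 h at 37 degrees C with compound, KB-V1 cell viability was read by CellTiter-Glo luminescence, medium being phenol-red-free DMEM plus 10% FBS; concentration-response parameters came from normalized, curve-fitted qHTS data.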
HT1080 IDH1KD tx: HT-1080 IDH1 knockdown cell toxicity (counter line) | HT-1080 IDH1 knockdown viability, ATP luminescence, 48 h | Potency, µM (series often up to 46.1 µM), for inactives: at the highest dose activity, negative = toxicity, actives largely listed as cytotoxic | actives 2% (n = 360,000) | AID 686971;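 further: 0% = DMSO wells and -100% = cell-free medium wells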
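% activity derives from luminescence (CellTiter-Glo), normalised to DMSO and no-cell wells. HT-1080-IDH1KD cells, 750/well, had 48 h compound exposure at 37 °C.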
The depositor's hits bear a star; i = inactive; u = inconclusive; x = no result given. An excerpt weighted towards active compounds, which were near 8% of everything screened. The call rests on the fitted dose curve; in most records, active means well fitted curve in the direction sought with a large enough effect; inconclusive means small, poorly fitted or top-dose-only effect, or another doubt; inactive means no such curve, though single readings can be large; an effect the other way counts as inactive or inconclusive. Potency means the concentration at half of the fitted maximal effect.

SMILES | MCF10A rerep | HT1080-NT tox | SW480 rerep | KB-3-1 cytotox | KB-V1 cytotox | HT1080 IDH1KD tx
Cc1ccc(CNC(=O)Nc2ccccc2)c(C)c1 | 7% | 0% | -11% | i | i | -2%
CCCCn1c(=N)n(CC(O)COc2ccc(C)cc2)c2ccccc21 (stereo not given) | 5% | u | 22% | 18µM* | u | 11µM*
Cn1c(=O)c2c(nc(SCC(=O)N3CCCCCC3)n2C)n(C)c1=O | -3% | 0% | 3% | i | 15µM* | -13%
COc1ccc(-c2c(C#N)c(N)nc3c2CCCCCC3)cc1OC | 10% | 14% | 13% | i | i | 7%
CCOC(=O)C1CCN(S(=O)(=O)c2ccc(N3CCCCS3(=O)=O)cc2)CC1 | x | x | x | i | i | x
COc1ccc(Cl)cc1C(=O)NCCN(C)C | 12% | -2% | -17% | i | i | -12%
COC(=O)c1ccc(C(=O)OC)c(NC(=S)N2CCCC2)c1 | 1% | 8% | 0% | i | i | 6%
CCN1CCCC1CNC(=O)C1CCN(Cc2nc(-c3cccc(Br)c3)oc2C)CC1 (stereo not given) | u | 21µM* | u | u | i | u
Cc1ccc(N(CC(=O)Nc2ccc(Br)c(C)c2)S(=O)(=O)c2cccs2)cc1 | x | x | x | i | i | x
CCOC(=O)c1sc(=S)n(C)c1NC(=O)c1ccc(C(C)(C)C)cc1 | u | u | 2% | u | u | 16µM*
CCCCn1cnc2c(sc3nc4c(cc32)CSC(C)(C)C4)c1=O | 5% | -4% | -7% | i | 21µM* | -4%
Cc1ccnc(NC(=O)c2cccc(S(=O)(=O)NCc3ccccc3)c2)c1 | 10% | -1% | -1% | i | i | 3%
O=C(c1cc(COc2ccc(F)cc2Cl)on1)N1CCC(c2ccncc2)CC1 | u | -18% | 1% | i | 4.1µM* | u
Cc1ccc(S(=O)(=O)N2C[C@H]3[C@H]4C(=O)N(Cc5ccccc5)C(=O)[C@H]4CC(=O)[C@H]3[C@@H]2c2cccc3ccccc23)cc1 | x | 14% | x | i | i | 13%
O=C1/C(=C/c2ccco2)N=C(N2CCCCC2)N1c1ccccc1 | u | 8% | u | i | i | 0%
Cc1cc(C)c2sc(N(CCN(C)C)C(=O)c3c(F)cccc3F)nc2c1 | u | -14% | u | i | u | u
CN(C)CCn1c2c(c(SCC(=O)Nc3cccc4ccccc34)nc1=O)CCCC2 | 17% | -21% | 0.58µM* | i | i | -12%
COc1cc(-c2nnc(-c3cccs3)o2)cc(OC)c1OC | 21% | 17% | -2% | i | u | 9%
COc1ccc(NC(=O)CCSc2ccc3ccccc3n2)cc1 | 10µM* | 0% | -3% | i | i | -2%
COc1ccc(C2=Nn3c(nnc3-c3ccccn3)SC2)cc1 | 11% | -17% | u | u | 15µM* | -1%
Cc1cc(SC(C)C(=O)Nc2ncc(Cl)cc2Cl)nc2ccccc12 (stereo not given) | u | 0% | -3% | i | 18µM* | -5%
NCCN1CCN(CC(=O)N2c3ccccc3C(=O)Nc3cccnc32)CC1 | 4% | x | -3% | i | i | x
CCc1ccccc1NC(=O)CN1CCN(C(=O)C2CCN(C(=O)/C=C/c3ccccc3)CC2)CC1 | u | -1% | -13% | i | i | -8%
CC(C)(C)C(=O)Nc1ccc(N2CCN(C(=O)c3cccs3)CC2)cc1 | x | 5% | x | i | i | 3%
Cc1ccc(CCNC(=O)c2ccc(Nc3nc4ccccc4n4nnnc34)cc2)cc1 | x | x | x | i | i | x
SMILES | MCF10A rerep | HT1080-NT tox | SW480 rerep | KB-3-1 cytotox | KB-V1 cytotox | HT1080 IDH1KD tx
Oc1ccccc1/C=N/Nc1ccccc1 | u | u | 3% | i | i | 9.2µM*
COc1ccc(Nc2cc(C)nc(NCc3ccccc3)n2)cc1 | 7% | 18µM* | -1% | u | u | 21µM*
COc1ccccc1NC(=O)c1cccc(S(=O)(=O)N2CCN(c3ccccc3)CC2)c1 | -1% | 1% | 3% | i | u | 2%
CCC(=O)N1c2ccccc2CC1C(=O)NCc1ccc(OC(C)C)cc1 (stereo not given) | x | x | x | i | i | x
COc1ccc2c(-c3ccc(S(N)(=O)=O)cc3)c(-c3ccc(S(C)(=O)=O)cc3)sc2c1 | u | 23µM* | u | i | i | u
CN(C)c1ccc(-c2n(C)c3ccccc3[n+]2C)cc1 | u | 5.6µM* | u | 2.9µM* | i | 8.9µM*
CCCc1sc(N/N=C/c2ccccn2)nc1-c1ccc(Br)cc1 | u | 3.5µM* | u | u | u | 2.8µM*
O=C(CCc1nc(-c2ccc(Cl)cc2)no1)NC1CCCCC1 | u | 3% | -16% | i | u | 19%
COCCCNC(=O)c1c(N)n(-c2cccc(S(N)(=O)=O)c2)c2nc3ccccc3nc12 | 18µM* | -21% | 21µM* | i | i | -12%
O=[N+]([O-])c1c(NCCCO)cc(Sc2ccc(Cl)cc2)c2nonc12 | 13µM* | 2% | -30% | u | i | -2%
CN1C(=O)N(C)C2(c3ccccc3)NC(=O)NC12c1ccccc1 (stereo not given) | 10% | -6% | 0% | i | i | 1%
CCc1cc(-c2n[nH]c(=S)n2Cc2ccccc2)cs1 | 3% | 8% | -1% | i | 21µM* | 10%
Nc1ccc(CC(N)c2csc(Nc3nncc4ccccc34)n2)cc1 (stereo not given) | x | u | x | u | 23µM* | -25%
CCCC1=C(C(=O)OCC)C(c2cccs2)n2ncnc2N1 (stereo not given) | 4% | 17% | -13% | i | u | 0%
Cc1oc(=O)c(NC(=O)c2ccccc2)cc1C(=O)c1ccccc1 | 23µM* | -17% | 21µM* | i | i | -4%
O=C(CCc1nnc2ccc(NCc3ccco3)nn12)Nc1ccc(F)cc1 | -4% | 0% | u | i | i | 16%
CC1=C(C(N)=O)C(c2cccc(Br)c2)n2nc(SCc3ccccc3)nc2N1 (stereo not given) | x | x | x | i | i | x

Screening results (PubChem BioAssay)
